E coli growth-1 – E. coli V3065 growth inhibition, primary screen, counter-screen for AddAB inhibitor project, absorbance, OD600 | inhibition, % at 11.9 µM | actives 0.27% (n = 330,000) | 18 h | AID 449728, 2010;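 active = inhibition above the campaign's mean inhibition across all tested compounds plus 3 SD, cut at about 9.9% in these data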;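 note: uninfected addAB+ strain grown without phage in ampicillin broth; 0% = DMSO wells and 100% = ciprofloxacin 0.95 µg/ml wells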
Tat export inh – E. coli Tat export inhibitors, primary screen, MC4100, TorA-mCherry reporter, fluorescence, single point | actives 0.036% (n = 340,000) | inhibition, % at 10 µM;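 active = mean replicate inhibition at least 50% and at least half of replicates individually reaching 50%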;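 note: exported cargo escapes ClpAP degradation while cytoplasmic cargo is degraded and loses fluorescence; 0% = median of neutral control wells and 100% = median of NaSCN control wells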
AddAB inh – growth inhibition of E. coli expressing H. pylori AddAB, primary screen, AddAB inhibitor project, absorbance; actives 0.29% (n = 330,000); AID 435030, 2010; inhibition, % at 11.9 µM; in the data active = inhibition above about 12%;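 note: 0% = vehicle wells of infected cells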
E coli growth-2 – E. coli growth inhibition, primary screen, OD600; actives 0.21% (n = 330,000); Escherichia coli growth, 23 h; stronger effect = lower value; AID 1053175, 2014; OD600 absorbance (concentration not given with the values);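 active = OD600 absorbance below the run mean of sample wells minus 3.6 SD, in any replicate, cut at about 0.56 in these data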
phage Ecoli inh – growth loss of phage-infected E. coli, primary screen, RecBCD inhibitor project, absorbance, with phage, HTS. inhibition, % at 11.9 µM. actives 0.26% (n = 360,000); in the data active = inhibition above about 11%
Starred values were filed as active, the others as inactive; i = inactive; ? = inconclusive; / = no result given; ! = not confirmed by another sample. Most compounds without a hit are left out; they make up all but 0.5% or so of the library.

SMILES	E coli growth-1	Tat export inh	AddAB inh	E coli growth-2	phage Ecoli inh
CC(=O)Nc1ccc(C(=O)CCl)cc1	-1.2	-16.6	-0.8	0.415*	2.9
O=C(CN(Cc1ccccc1Cl)C(=O)CNS(=O)(=O)c1ccc(F)cc1)NCC1CCCO1 (stereo not drawn)	0.7	52.7*	-1.1	0.655	1.2
S=C(NC1CCCCC1)c1ccc2c(c1)OCO2	2.6	2.7	2.9	0.675	2.8
O=[N+]([O-])/C=C/c1cc2ccccc2[nH]1	-1.4	1.0	-0.7	0.5*	3.4
O=C(N/N=C\c1c(O)ccc2ccccc12)c1ccc(O)cc1	-3.4	2.8	6.0	/	0.2
CC(=O)NCc1ccc(C(=O)CCl)cc1	-0.2	-20.4	-0.3	0.506*	0.3
CNS(=O)(=O)c1cccc(C(=O)OCC(=O)Nc2ccc(Cl)cc2F)c1	0.8	3.3	1.4	0.69	1.8
Cc1ccc(S(=O)(=O)N2CCOCC2)cc1-c1n[nH]c(=S)n1-c1ccccc1	-0.6	-6.5	-0.6	0.67	0.0
CC(=NNC(=O)C(c1ccccc1)c1ccccc1)c1ccccn1	/	/	/	0.679	/
COc1ccc(C(=O)C(=O)N2CCN(S(=O)(=O)c3cccc4c(N(C)C)cccc34)CC2)cc1OC	/	/	/	/	2.9
Cc1cccc(NC(=S)N/N=C/c2ccc([N+](=O)[O-])s2)c1	19.2*	-10.1	14.7*	/	10.8
COCC1=C(C(=O)OC(C)OC(=O)OC(C)C)N2C(=O)[C@@H](NC(=O)/C(=N\OC)c3csc(N)n3)[C@H]2SC1 (stereo partly drawn)	2.2	-3.7	-0.9	/	7.4
c1ccc2c(c1)CCC2=NNc1nc2ccccc2[nH]1	/	/	/	0.464*	/
CN(C)c1ccc(O)c2c1CC1CC3C(N(C)C)C(=O)C(C(N)=O)=C(O)[C@]3(O)C(=O)C1=C2O (stereo partly drawn)	/	/	/	0.0715*	/
S=C(Nc1ccc(Cl)c(Cl)c1)NC1CCN(Cc2ccccc2)CC1	10.8*	-6.4	11.4	0.585	8.0
N#Cc1ccc(-c2nc3cc(Cl)ccc3c(=O)n2O)cc1	-8.5	3.3	-6.9	0.63	-6.1
Cc1cc(C)c(S(=O)(=O)N/N=C/c2ccc([N+](=O)[O-])o2)c(C)c1	/	1.7	/	/	3.3
COc1ccccc1C(=O)NC(=Nc1nc2ccccc2o1)NC(=O)c1ccccc1OC	13.3*	-7.3	14.0*	0.684	3.9
Cc1nc2ccccc2n1N=Cc1ccc([N+](=O)[O-])o1	/	/	/	0.292*	/
COC(=O)c1sc(NN=Cc2ccc(C(C)C)cc2)nc1C	/	/	/	0.688	/
C=CCNC(=S)N1CCC(C(=O)c2ccc(OC)cc2)CC1	-0.5	6.3	2.7	0.701	2.2
CO/N=C(/C(=O)N[C@@H]1C(=O)N2C(C(=O)O)=CCS[C@H]12)c1cnc(N)s1	100.3*	/	100.0*	/	/
CC1(c2ccc(Cl)cc2)NC(=O)N(CC(=O)NC2CCCCC2)C1=O (stereo not drawn)	-2.8	1.4	-1.6	0.673	5.0
Oc1c(CN2CCN(c3ccccc3)CC2)cc(Br)c2cccnc12	4.0	5.4	9.0	0.465*	5.3
Fc1cccc(/C=N/Nc2nncc3ccccc23)c1	1.4	8.3	0.3	/	3.1
SMILES	E coli growth-1	Tat export inh	AddAB inh	E coli growth-2	phage Ecoli inh
CCCCCCCCCCCCCCCC[n+]1cccc(C(=O)N(CC)CC)c1	-4.4	?	-16.4	0.433*	3.6
O=[N+]([O-])c1cccc(-c2ccc(/C=N/NC(=S)Nc3ccccc3)o2)c1	10.2*	-3.7	8.8	/	1.0
Cc1ccnc(NC(=O)c2ccc([N+](=O)[O-])s2)c1	9.5	-7.6	13.8*	0.598	7.5
NC(=S)NN=Cc1cn(CCC(=O)O)nc1-c1cccc(Br)c1	/	/	/	0.699	/
CC12CCC(C(=O)N(CSC(=S)N/N=C\c3ccccc3Cl)C1=O)C2(C)C (stereo not drawn)	10.7*	2.5	4.1	/	4.8
O=C(CSc1nnnn1-c1ccc(F)cc1)c1ccc(O)c(O)c1	1.7	-2.7	3.6	0.689	7.2
Cc1ccc(C(=O)CSc2nc(N)cc(=O)[nH]2)cc1	1.3	13.3	2.5	0.691	2.3
O=C(N/N=C\c1ccc(F)cc1)c1ccc(F)cc1	-2.6	0.6	-0.7	/	4.9
CC[n+]1ccc(/C=C/c2ccc(N(C)C)cc2)c2ccccc21	/	-299.6	/	0.347*	-0.8
Cc1noc(C)c1COC(=O)c1cccc(S(=O)(=O)N2CCOCC2)c1	2.0	53.3*	3.2	0.702	1.6
CC1(C)CC2c3cccc(C(=O)O)c3C(=O)N2c2c1ccc1ccccc21 (stereo not drawn)	-0.5	8.7	0.3	0.704	4.8
CCS(=O)(=O)c1ccc(OC)c(N=Nc2ccc(O)c3ncccc23)c1	5.5	-8.9	8.0	0.658	6.8
COc1ccc2cc(C(c3nnnn3C3CCCC3)N3CCCCCC3)c3nnnn3c2c1 (stereo not drawn)	12.2*	-3.9	9.2	0.776	2.1
CC(=O)Nc1ccc(S(=O)(=O)N2CCN(C(=O)C(=O)c3cccc(C(F)(F)F)c3)CC2)cc1	/	/	/	/	1.3
CCC(=O)NC(=S)NNC(=O)c1ccc(OC)cc1	0.7	12.4	-1.4	0.458*	-5.8
Clc1ccc2c(c1)c1ccccc1n2CN1CCOCC1	1.4	4.5	-1.2	0.515*	0.1
CN(C)c1ccc(C=c2c3ccccc3n3c2cc(-c2ccccc2)[n+]3C)cc1	/	i	/	/	10.9*
CC(=O)N1N=C(c2ccccc2)OC1c1ccc([N+](=O)[O-])s1 (stereo not drawn)	1.2	-1.7	-2.2	0.511*	/
COc1ccc(N(CC(=O)Nc2cccc(C)c2C)S(=O)(=O)c2c(C)n[nH]c2C)cc1	2.2	3.5	4.5	0.716	2.7
CC1c2cccc(O)c2C(O)=C2C(=O)C3(O)C(O)=C(C(N)=O)C(=O)C(N(C)C)C3C(O)C21 (stereo not drawn)	/	/	/	0.067*	/
CC(C)C(CN1CCCC1CN1C(N)=NCC1Cc1ccccc1)N1CC(Cc2ccccc2)N(CCc2ccc(Cl)c(Cl)c2)C1=N (stereo not drawn)	/	/	/	0.0465*	/
O=S(=O)(Nc1nccs1)c1ccc(Br)cc1	0.6	-4.2	4.0	0.638	4.3
NC(CO)C(=O)NNCc1ccc(O)c(O)c1O (stereo not drawn)	12.9*	1.8	9.8	/	6.7
Nc1ncnc2nc(N3CCN(C(=O)c4ccccc4)CC3)[nH]c12	0.8	-1.7	3.8	0.747	1.2
CC(C)(C)NC(=O)COc1ccc(-c2ccccc2)cc1	1.3	2.0	0.5	0.693	2.5
CC(C)[C@H](CN1CCC[C@H]1CN1C(N)=NC[C@@H]1Cc1ccccc1)N1C[C@@H](Cc2ccccc2)N(CCc2ccc(Cl)c(Cl)c2)C1=N	5.6	8.1	6.5	/	/
